Data taken from PubChem BioAssay (NCI).
Values joined by “and” are separate entries in the source; they are usually repeats but may differ in a detail not shown here. Identical values can stand only once. The panel holds about 83,000 compounds, 20% with a hit somewhere; the sample as a whole holds those more often.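 Cell lines were cultured in 96-well plates, exposed to a single compound concentration, and assessed for percent growth 48 hours later.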 Active and inactive are the calls of the source. Rule for the calls: active = growth percent below 10; inactive = the rest.

What was measured:
Assay in all cases: NCI-60 one-dose screen, 48 h (100 = growth as untreated, 0 = no growth, -100 = all killed)
[1] = tested on: NCI-H23 lung
[2] = tested on: NCI-H226 lung
[3] = tested on: NCI-H322M lung
[4] = tested on: HOP-62 NSCLC
[5] = tested on: NCI-H460 lung; conditions: 10 µM unless noted
[6] = tested on: HOP-92 NSCLC
[7] = tested on: NCI-H522 lung
[8] = tested on: A549/ATCC NSCLC; conditions: 10 µM unless noted
[9] = tested on: 786-0 renal
[10] = tested on: COLO 205 colon
[11] = tested on: DU-145 prostate
[12] = tested on: K-562 leukemia
[13] = tested on: MALME-3M melanoma
[14] = tested on: MDA-MB-231 breast
[15] = tested on: RXF 393 renal
[16] = tested on: SF-268 CNS
[17] = tested on: SF-295 CNS
[18] = tested on: SF-539 CNS; conditions: 10 µM unless noted
[19] = tested on: UACC-257 melanoma; conditions: 10 µM unless noted
[20] = tested on: M14 melanoma; conditions: 10 µM unless noted

Measured: growth

CO/N=C/C=C\C(=O)N/C=C/C[C@H]1/C=C/[C@H](O)/C=C\C=C\c2cccc(O)c2C(=O)O1
active: [2]; 10 µM unless noted -81.9% and -73.8% | [12]; 10 µM unless noted 4.46% and 2.94% | [17]; 10 µM unless noted -36.9% and -43.7%
16.9% (inactive) and 8.82% (active): [5]
23.9% (inactive) and -9.99% (active): [6]; 10 µM unless noted
-16.7% (active) and 21.8% (inactive): [19]
21% (inactive) and 4.04% (active): [18]
inactive: [1]; 10 µM unless noted 61.4% and 54.8% | [3]; 10 µM unless noted 42.8% and 51.7% | [4]; 10 µM unless noted 19.5% and 17.4% | [7]; 10 µM unless noted 28.1% and 15% | [8] 18.1% and 12% | [9]; 10 µM unless noted 24.2% and 18.7% | [10]; 10 µM unless noted 15.2% and 14.3% | [11]; 10 µM unless noted 55.6% and 40% | [13]; 10 µM unless noted 59.8% and 22.5% | [14]; 10 µM unless noted 27.3% and 41.9% | [15]; 10 µM unless noted 51% and 55.5% | [16]; 10 µM unless noted 45.5% and 31.9%

O=S(=O)(Nc1ccccc1)C1CCCCC1
inactive: [1]; 10 µM unless noted 98.6% and 96.6% | [2]; 10 µM unless noted 106% and 103% | [3]; 10 µM unless noted 103% and 116% | [4]; 10 µM unless noted 107% and 101% | [5] 112% and 118% | [6]; 10 µM unless noted 113% and 108% | [7]; 10 µM unless noted 84.5% and 94.1% | [8] 98.7% and 108% | [9]; 10 µM unless noted 105% and 110% | [10]; 10 µM unless noted 102% and 122% | [11]; 10 µM unless noted 108% and 113% | [12]; 10 µM unless noted 97.6% and 93.8% | [13]; 10 µM unless noted 121% and 123% | [14]; 10 µM unless noted 106% and 105% | [15]; 10 µM unless noted 120% and 118% | [16]; 10 µM unless noted 99% and 114% | [17]; 10 µM unless noted 105% and 110% | [18] 109% and 95.4% | [19] 108% and 107%

Cc1cc(-c2ccc(NS(=O)(=O)c3ccccc3)c(C)c2)ccc1NS(=O)(=O)c1ccccc1
inactive: [1]; 10 µM unless noted 85% and 97.8% | [2]; 10 µM unless noted 82.2% and 92.1% | [3]; 10 µM unless noted 92.7% and 121% | [4]; 10 µM unless noted 94.2% and 111% | [5] 78% and 87.6% | [6]; 10 µM unless noted 83.3% and 88% | [7]; 10 µM unless noted 52.8% and 64.8% | [8] 67% and 80.5% | [9]; 10 µM unless noted 96.8% and 107% | [10]; 10 µM unless noted 91.9% and 121% | [11]; 10 µM unless noted 93.8% and 94.7% | [12]; 10 µM unless noted 62.7% and 65.9% | [13]; 10 µM unless noted 79.6% and 120% | [14]; 10 µM unless noted 70.1% and 74.5% | [15]; 10 µM unless noted 70.1% and 119% | [16]; 10 µM unless noted 91.5% and 106% | [17]; 10 µM unless noted 58.1% and 99.4% | [18] 108% and 95.9% | [19] 93.6% and 110%

Cc1nn(-c2ccccc2)nc1C(=O)Nc1ccccc1C(=O)NCC1CC1
inactive: [1]; 10 µM unless noted 102% and 77.6% | [2]; 10 µM unless noted 98.1% and 45.7% | [3]; 10 µM unless noted 111% and 76.7% | [4]; 10 µM unless noted 96.7% and 46.1% | [5] 94.3% and 26.8% | [6]; 10 µM unless noted 75.8% | [7]; 10 µM unless noted 91.9% | [8] 67.8% and 38.7% | [9]; 10 µM unless noted 110% and 35.1% | [10]; 10 µM unless noted 95.3% and 52.8% | [11]; 10 µM unless noted 109% and 62.6% | [12]; 10 µM unless noted 91.4% and 44.3% | [13]; 10 µM unless noted 135% and 97% | [14]; 10 µM unless noted 79.8% and 23.6% | [15]; 10 µM unless noted 105% and 77.4% | [16]; 10 µM unless noted 123% and 91% | [17]; 10 µM unless noted 114% and 59.5% | [18] 88.8% and 30.9% | [19] 111% | [20] 105% and 81.8%

CC(C)CNC(=O)c1ccccc1C(=O)NC1(C(=O)NCC(C)C)CCCC1
inactive: [1]; 10 µM unless noted 100% and 108% | [2]; 10 µM unless noted 99% and 103% | [3]; 10 µM unless noted 112% and 106% | [4]; 10 µM unless noted 102% and 95.6% | [5] 108% and 113% | [6]; 10 µM unless noted 117% | [7]; 10 µM unless noted 95.9% | [8] 95.7% and 107% | [9]; 10 µM unless noted 107% and 99% | [10]; 10 µM unless noted 102% and 121% | [11]; 10 µM unless noted 111% and 109% | [12]; 10 µM unless noted 102% | [13]; 10 µM unless noted 125% | [14]; 10 µM unless noted 109% and 105% | [15]; 10 µM unless noted 113% and 130% | [16]; 10 µM unless noted 104% | [17]; 10 µM unless noted 111% and 105% | [18] 100% | [19] 102% and 106%

Cc1nn(-c2ccc(Cl)cc2)c2ncnc(N/N=C/c3ccccc3O)c12
33.3% (inactive) and 7.57% (active): [3]; 10 µM unless noted
active: [4]; 10 µM unless noted 7.93% and 9.97% | [5] 5.04% and 1.12% | [9]; 10 µM unless noted 8.99% and 6.59% | [16]; 10 µM unless noted 9.67% and 7.69% | [19] -3.7% and 9.92%
9.46% (active) and 12.8% (inactive): [8]
14% (inactive) and 4.62% (active): [18]
inactive: [1]; 10 µM unless noted 37% and 18.5% | [2]; 10 µM unless noted 52.8% and 27.9% | [6]; 10 µM unless noted 44.1% and 26.6% | [7]; 10 µM unless noted 23.3% | [11]; 10 µM unless noted 19.1% and 21% | [12]; 10 µM unless noted 18.5% and 14.7% | [14]; 10 µM unless noted 32.6% and 32.4% | [15]; 10 µM unless noted 25.7% and 14.5% | [17]; 10 µM unless noted 24.5% and 10%
48.7% (inactive) and 0.643% (active): [13]; 10 µM unless noted
18.7% (inactive) and 4.16% (active): [10]; 10 µM unless noted

CN(C)CCC(=O)c1ccc(Cl)cc1
inactive: [1]; 10 µM unless noted 109% and 86.8% | [2]; 10 µM unless noted 99.3% and 110% | [3]; 10 µM unless noted 110% and 116% | [4]; 10 µM unless noted 112% and 115% | [5] 113% and 114% | [6]; 10 µM unless noted 86.4% and 124% | [8] 109% and 107% | [9]; 10 µM unless noted 104% and 106% | [10]; 10 µM unless noted 121% and 118% | [11]; 10 µM unless noted 112% and 133% | [12]; 10 µM unless noted 110% and 91.3% | [13]; 10 µM unless noted 106% and 122% | [14]; 10 µM unless noted 105% and 107% | [15]; 10 µM unless noted 110% and 121% | [16]; 10 µM unless noted 105% and 107% | [17]; 10 µM unless noted 117% and 126% | [18] 106% | [19] 103% and 104%
79.8% (inactive) and -84.6% (active): [7]; 10 µM unless noted

O=C(O)c1sccc1O
inactive: [1]; 10 µM 80.1% | [1]; 100 µM 37.2% | [2]; 10 µM 89.2% | [2]; 100 µM 74.1% | [3]; 10 µM 87.5% | [3]; 100 µM 50.9% | [4]; 10 µM 102% | [4]; 100 µM 34.1% | [6]; 10 µM 66.9% | [6]; 100 µM 26.9% | [7]; 10 µM 64.5% | [9]; 10 µM 99.1% | [9]; 100 µM 47.6% | [10]; 10 µM 111% | [10]; 100 µM 84.6% | [11]; 10 µM 83.1% | [11]; 100 µM 40.3% | [12]; 10 µM 60.5% | [13]; 10 µM 103% | [13]; 100 µM 78.8% | [14]; 10 µM 40.8% | [14]; 100 µM 27.7% | [15]; 10 µM 84.6% | [15]; 100 µM 52.1% | [16]; 10 µM 71.6% | [16]; 100 µM 26% | [17]; 10 µM 76.6% | [17]; 100 µM 31.2%
active: [7]; 100 µM -32.6% | [12]; 100 µM 5.69%
